PubChem BioAssay AID1850 (Southern Research Specialized Biocontainment Screening …, 2009)
The whole screen tested about 310,000 compounds, of which about 1,000 (0.32%) were called active. The list is a sample of the results. Entries with a potency or affinity are not part of this list. A number with no mark means an inactive call. The rule behind the calls is not given here.

Assay: Inhibition of PhoP regulon, Salmonella typhi GFP reporter cells, confirmation, 4 h (AID 1850);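 note: 0% = induced wells with vehicle and 100% = uninduced wells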
Conditions: Salmonella Typhi PhoP-promoter GFP reporter, fluorescence, at 50 µM, stronger effect = higher value

Structure (SMILES)	inhibition
CCCCOc1ccc(C(=O)N2CC(C)OC(C)C2)cc1 (stereo unspecified)	-8.56%
Cc1ccc(N2OC3C(=O)NC(=O)C3C2c2ccco2)cc1 (stereo unspecified)	-16%
COc1ccc(C(=O)Cn2nc(CNc3ccc(Br)cc3)[n+]3c2CCCCC3)cc1	1.1%
COc1ccc(NCc2nn(CC(=O)c3ccc(Br)cc3)c3[n+]2CCCCC3)cc1	8.75%
O=C(Cn1nc(CNc2ccc(Cl)cc2)[n+]2c1CCCCC2)c1ccccc1	-5.48%
Cc1ccc(C(C)C)c(OCc2nn(CC(=O)c3ccc(Cl)cc3)c3[n+]2CCCCC3)c1	-26.5%
COC(=O)CNC(c1ccccc1)c1cc(Cl)ccc1NC(=O)c1cccc(Cl)c1 (stereo unspecified)	-1.38%
CCCCOc1ccc(Cc2cnc(N)nc2N)cc1	-18.3%
COCc1cnc(C)nc1N	-2.28%
COc1ccccc1OCc1nc2ccccc2n1C	-1.73%
O=C(NNC(=O)C(c1ccccc1)c1ccccc1)c1cccs1	-3.78%
CN1CCN(c2ccc(NC(=O)c3ccc(Br)o3)cc2)CC1	-0.39%
CN1CCN(c2ccc(NC(=O)c3ccc(-c4ccc(Cl)cc4)o3)cc2)CC1	14.7%
Cc1ccc(NC(=O)CSc2nnc(CNC(=O)c3ccco3)o2)cc1Cl	-4.93%
CCCCC(=O)NC(=S)NNC(=O)CC#N	15.9%
CCCCC(=O)NNC(=S)NC(=O)c1ccc(C)cc1	12.1%
CCCCC(=O)NNC(=S)NC(=O)C(c1ccccc1)c1ccccc1	-0.63%
CCCCC(=O)NC(=S)NNC(=O)CCc1ccccc1	-4.48%
CCCCCC(=O)NC(=S)NC1C2CC3CC(C2)CC1C3 (stereo unspecified)	14.6%
CCCCCCCC(=O)NNC(=O)CCC(=O)O	-4.06%
CCCCCC(=O)NNC(=S)NC(=O)c1ccc([N+](=O)[O-])cc1	-13%
CCCCC(=O)NC(=S)Nc1cccc(NC(=O)CC)c1	-1.01%
O=C(CNc1cccc(S(=O)(=O)N2CCOCC2)c1)N1CCc2ccccc21	-12.4%

Structure (SMILES)	inhibition
Cc1cc(-n2c(=S)sc3c(=O)n(-c4ccc(F)cc4)c(SCC(=O)O)nc32)ccc1Cl	2.23%
CN(c1ccccc1)S(=O)(=O)c1ccc(NC(=O)c2ccc(F)cc2)cc1	-3.04%
Cc1cc(OCC(=O)Nc2ccc(OCc3ccccc3)cc2)nc(C(C)C)n1	-4.55%
O=C(CCn1cnc(-c2ccccc2)c1-c1ccccc1)N/N=C/c1ccccc1O	-2.92%
COc1cccc(-c2ccc(SCC(=O)NC3CCCC3)nn2)c1	-7.47%
CCN1CCN(C(=O)CCS(=O)(=O)c2cc3c(cc2Cl)NC(=O)CO3)CC1	12.4%
CCn1c(C)cc(/C=C2/SC(=S)N(CC(=O)O)C2=O)c1C	6.61%
O=C(Oc1cccc(NC(=O)c2ccco2)c1)c1cccc(S(=O)(=O)N2CCCCC2)c1	2.38%
Cn1c(=N)n(CC(=O)c2ccc(Br)s2)c2ccccc21	-0.89%
N=c1n(CC(=O)c2cccs2)c2ccccc2n1Cc1ccccc1	11.7%
CCN(CC)CCn1c(=N)n(CC(=O)c2ccc(Br)s2)c2ccccc21	14.1%
CCn1c(=N)n(CC(=O)c2ccc(Br)s2)c2ccccc21	11.2%
CCc1cc(CNC(=O)C2CCC(=O)N(CCc3ccc(OC)cc3)C2)on1 (stereo unspecified)	-3.38%
CCOC(=O)C1=C(c2ccccc2)NC(N)=NC1c1ccc(OCc2ccc(Cl)cc2)c(OC)c1 (stereo unspecified)	0.34%
CCOC(=O)C1=C(c2ccccc2)Nc2ncnn2C1c1ccc(C(=O)O)cc1 (stereo unspecified)	-0.92%
Cc1ccc(SCc2cc(=O)[nH]c(N3CCOCC3)n2)cc1	4.21%
C#CCOCCOCCOCCNc1nc(N2CCN(C(=O)CCCCCCCCCCNC(=O)[C@H](CCCCN)n3cc(C)nn3)CC2)nc(N2CCN(C(=O)CCCCCCCCCCNC(=O)[C@H](CCCCN)n3cc(CCCC(=O)O)nn3)CC2)n1	-29.8%
C#CCOCCOCCOCCNc1nc(N2CCN(C(=O)CCCCCCCCCCNC(=O)[C@H](CCCCN)n3cc(CCCC(=O)O)nn3)CC2)nc(N2CCN(C(=O)CCCCCCCCCCNC(=O)[C@H](CCCCN)n3cc(CCCC(=O)O)nn3)CC2)n1	0.23%
C#CCOCCOCCOCCNc1nc(N2CCN(C(=O)CCCCCCCCCCNC(=O)[C@@H](CCSC)n3cc(CCO)nn3)CC2)nc(N2CCN(C(=O)CCCCCCCCCCNC(=O)[C@H](CCCN=C(N)N)n3cc(C[C@@H](C)CC)nn3)CC2)n1	-10.5%
C#CCOCCOCCOCCNc1nc(N2CCN(C(=O)CCCCCCCCCCNC(=O)[C@H](CCCCN)n3cc(CCO)nn3)CC2)nc(N2CCN(C(=O)CCCCCCCCCCNC(=O)[C@H](CCCCN)n3cc(CCCC(=O)O)nn3)CC2)n1	-30.2%
C#CCOCCOCCOCCNc1nc(N2CCN(C(=O)CCCCCCCCCCNC(=O)[C@H](CCCCN)n3cc(CCCC(=O)O)nn3)CC2)nc(N2CCN(C(=O)CCCCCCCCCCNC(=O)[C@H](CCCN=C(N)N)n3cc(C[C@@H](C)CC)nn3)CC2)n1	13.7%
C#CCOCCOCCOCCNc1nc(N2CCN(C(=O)CCCCCCCCCCNC(=O)Cn3cc(C[C@@H](C)O)nn3)CC2)nc(N2CCN(C(=O)CCCCCCCCCCNC(=O)[C@H](CCCN=C(N)N)n3cc(C[C@@H](C)CC)nn3)CC2)n1	25.7%
C#CCOCCOCCOCCNc1nc(N2CCN(C(=O)CCCCCCCCCCNC(=O)[C@H](CCCCN)n3cc(C[C@@H](C)CC)nn3)CC2)nc(N2CCN(C(=O)CCCCCCCCCCNC(=O)[C@@H]([C@H](C)O)n3cc(C)nn3)CC2)n1	51.8%
